Screening data deposited in PubChem BioAssay by National Center for Advancing Translational Sciences (NCATS).
NPC1 promoter act = activators of NPC1 promoter; Huh7 NPC1 promoter luciferase reporter, 24 h; Potency, µM (titrated, usually from 9.22 µM), inactives show at the top dose activation, most hits filed as activators; 320,000 compounds, 2.4% hits; AID 485313; note: % of control where 0% means no effect; nearly all actives have a fitted effect of over 60% in size
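Cells: Huh7 expressing luciferase under the NPC1 promoter, 1500/well. Seeded 2 h, compound added, incubated 24 h at 37 °C. Luciferase reagent, 10 min ambient, then luminescence.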
SMN2 splice enh = SMN2 splice variant enhancement; AID 1458; HEK293 SMN2-luciferase splicing reporter, luminescence, 30-36 h; 210,000 compounds, 2.8% hits; Potency, µM (doses to about 46.1 µM), without a hit: at the top dose activity change, positive = activation, usual class: activators; note: % of control where 0% means no effect; nearly all actives have a fitted effect of over 55% in size
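HEK293 cells carry an SMN2 […]–luciferase reporter in which exon 7 inclusion puts luciferase in frame. Cells were plated 10-12 h before compound addition, then incubated 30-36 h at 37C. ONE-Glo luminescence was read; sodium butyrate at 4.5 mM final served as control.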
FLuc modulator = counter-screen for miR-21 project: firefly luciferase inhibitors or activators | P08659 | AID 588342 | purified FLuc, Km substrates, luminescence inhibition | 360,000 compounds, 6.9% hits | Potency, µM (top dose mostly 57.5 µM), for inactives: at the top dose activity change, negative = inhibition, most hits filed as inhibitors;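 note: plate controls were vehicle for no effect and reference inhibitor for full effect; nearly all actives have a fitted effect of over 55% in size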
Target sequence (P08659 whole entry, looked up): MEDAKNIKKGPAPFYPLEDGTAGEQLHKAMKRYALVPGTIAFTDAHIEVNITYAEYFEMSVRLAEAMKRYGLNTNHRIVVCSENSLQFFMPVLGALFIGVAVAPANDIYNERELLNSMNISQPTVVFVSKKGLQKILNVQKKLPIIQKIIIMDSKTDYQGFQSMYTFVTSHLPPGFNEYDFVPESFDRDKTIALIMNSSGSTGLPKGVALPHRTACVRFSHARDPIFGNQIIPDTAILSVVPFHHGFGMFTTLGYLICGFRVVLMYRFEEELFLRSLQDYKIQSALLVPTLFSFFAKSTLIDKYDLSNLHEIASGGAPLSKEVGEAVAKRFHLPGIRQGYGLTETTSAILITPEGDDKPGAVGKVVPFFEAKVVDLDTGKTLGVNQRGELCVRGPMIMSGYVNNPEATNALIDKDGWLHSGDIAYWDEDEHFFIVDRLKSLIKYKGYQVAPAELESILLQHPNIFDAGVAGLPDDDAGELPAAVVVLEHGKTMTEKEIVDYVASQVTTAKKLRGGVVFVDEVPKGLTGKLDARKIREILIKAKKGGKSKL
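Purified P. pyralis luciferase, 10 nM final, with Km-level 10 uM D-luciferin and 10 uM ATP in 50 mM Tris acetate pH 7.5, 10 mM Mg acetate, 0.01% Tween-20, 0.05% BSA; 6-point qHTS titration about 60 µM downward; luminescence read.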
Rab9 prom act = activates the Rab9 promoter; Huh7 Rab9 promoter-luciferase reporter, luminescence, 24 h; Potency, µM (doses to about 9.22 µM), without a hit: top-dose activation, negative = inhibition, most hits filed as activators; 320,000 compounds, 2.8% hits; note: % of control where 0% means no effect; nearly all actives have a fitted effect of over 60% in size
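Huh7 cells stably carrying Rab9 promoter–luciferase reporter, plated 1500 cells/well, compound added after 2 h and incubated 24 h at 37 °C; luciferase luminescence then read after 10 min with detection reagent.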
Luc counter = counter-screen: inhibitors of Kinase-Glo firefly luciferase; Q27757; Kinase-Glo luciferase, ATP luminescence, 8 min; AID 1379; Potency, µM (series often up to 38.3 µM), for inactives: top-dose activity change, negative = inhibition, hits mostly inhibitors; 200,000 compounds, 0.28% hits; note: % is set by controls: 0 for no effect and ±100 for the full control effect; nearly all actives have a fitted effect of over 60% in size
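Substrate mix (final 50 mM imidazole pH 7.2, 50 mM KCl, 7 mM MgCl2, 10 uM ATP, 0.01% Tween 20, 0.05% BSA) plus pin-tool compound, then Kinase-Glo detection mix; 8 min ambient, luminescence read.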
ELG1 genotoxic = genotoxicity induction in ELG1-luciferase HEK293T cells. HEK293T ELG1-luciferase reporter, luminescence, 16 h. Potency, µM (highest dose often 46 µM), for the others: top-dose activity change, positive = activation, usual class: activators. 330,000 compounds, 1.3% hits. AID 504466; note: % of control where 0% means no effect; nearly all actives have a fitted effect of over 60% in size
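Step 1: seed 2,000 HEK293T ELG1-luciferase cells per well. Step 2: add compound or DMSO, incubate 16 hr at 37 °C. Step 3: ONE-Glo, 30 min at room temperature, read luminescence.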
Starred values were filed as active, the others as inactive; u = inconclusive; x = no result given; [ ] = dose if it differs, or a comment. In the library only some 7.3% were active in any assay of this set; here they are far more common. Calls come from the whole dose curve; as a rule, active = well fitted curve in the direction sought with a large enough effect; inconclusive = small, poorly fitted or top-dose-only effect, or another doubt; inactive = no such curve, though single readings can be large; an effect the other way counts as inactive or inconclusive. Potency is the fitted concentration of half-maximal effect.

SMILES	NPC1 promoter act	SMN2 splice enh	FLuc modulator	Rab9 prom act	Luc counter	ELG1 genotoxic
CCOc1ccc(C(=O)O/N=C(\N)c2ccccn2)cc1OCC	1.3µM*	x	12µM*	2.5µM*	x	u
Cc1cc(C)cc(NC(=O)COc2cccc3c(=O)n(C)ccc23)c1	x	x	2%	x	x	x
COc1ccccc1CNC(=O)C1COc2ccccc2O1 (configuration not stated)	15%	u	u	-6%	7%	18µM*
CC[C@H](C(=O)c1cccs1)C(O)(C(F)(F)F)C(F)(F)F	x	-2%[9.22 µM]	x	x	-4%[7.66 µM]	x
COc1ccc(/C=C/C(=O)c2ccccc2)cc1COc1ccc(F)cc1	-2%	-19%	9.5µM*	-5%	-2%	-2%
CCc1ccccc1NC(=O)CN1C(=O)COc2ccc(S(=O)(=O)N3CCCCCC3)cc21	x	x	-1%	x	x	x
C/C(=N\Nc1nccnc1Cl)c1ccc(Cl)c(Cl)c1	18%	x	21µM*	18%	x	7%
CC(=O)c1ccc(COC(=O)c2cc3ccccc3oc2=O)cc1	-2%	x	17µM*	6%	x	17%
O=S(=O)(Cc1cc(-c2ccccc2Cl)no1)c1ccccc1	u	u	17µM*	2.8µM*	-1%	u
CSc1nc2ccc(NC(=O)C3CCCO3)cc2s1 (configuration not stated)	3.5µM*	13µM*	12µM*	3.5µM*	0%	10µM*
CC[n+]1c(/C=C/c2cc([N+](=O)[O-])ccc2O)ccc2ccccc21	-2%	x	-15%	-7%	x	0%
COc1ccc(OC)c(CCNC(=O)CN2C(=O)COc3ccc(S(=O)(=O)N4CCC(C)CC4)cc32)c1	x	u	3%	x	x	x
CC(=O)c1ccc(N2CCN(C(=O)NCc3noc4ccc(C)cc34)CC2)cc1	x	x	-11%	x	x	x
COCCN1CCN(C(=O)c2cc(COc3ccc(Cl)cc3OC)on2)CC1	u	x	11µM*	3.2µM*	x	21µM*
CCCNC(=O)N1CCCN(S(=O)(=O)c2ccc3c(ccn3CC)c2)CC1	x	x	3%	x	x	x
Cc1ccc(NC(=O)c2ccc3ncsc3c2)cc1S(=O)(=O)N(C)C	0.35µM*	x	2.1µM*	0.35µM*	x	u
COC(=O)c1cnn(-c2ccccc2)c1N	18%	x	-3%	11%	x	2%
Cc1ccc2nc(-c3ccc(C)c(NC(=O)CSc4ccc(Cl)cc4)c3)oc2c1	x	u	5.4µM*	x	x	x
Brc1ccc(-c2noc(C3CCCCC3)n2)cc1	u	x	6.7µM*	2.8µM*	0%	u
CCCn1c(C)nc2c(NCCN3CCOCC3)nc(C)nc21	x	-3%	x	x	0%	x
Cc1noc(C)c1S(=O)(=O)N1CCc2nc(COc3ccccc3)c3c(c2C1)CO[C@@H](C)C3	x	-10%[9.22 µM]	x	x	-2%[7.66 µM]	x
C/C(=N\N=C\c1ccc(N(C)C)cc1)c1cccc([N+](=O)[O-])c1	3.5µM*	14µM*	2.1µM*	2.8µM*	-12%	u
Cc1ccc(C(=O)Nc2ccc3c(c2)OCCO3)c(Cl)c1	0.089µM*	x	0.43µM*	0.089µM*	x	u
COc1cc(C(=O)OCC(=O)Nc2ccc(SC(F)F)cc2)cc(OC)c1OC	-2%	-99%	1%	-8%	1%	-1%
CC(C)Oc1ccc(-c2cc(C(=O)NCCN3CCOCC3)c3ccccc3n2)cc1	u	29%	1.5µM*	25%	-6%	6%
CCc1cccc(C)c1NC(=O)Cn1ccn(Cc2ccc(Cl)cc2)c(=O)c1=O	x	x	-6%	x	x	x
O=[N+]([O-])c1ccc(/C=N/Nc2ccc3ccccc3c2)o1	u	9%	11µM*	u	15%	13%
Cc1cc(C)c2sc(NC(=O)c3ccc(S(=O)(=O)N4CCOCC4)cc3)nc2c1	x	x	-10%	x	x	x
CCOc1cc(/C=C2\SC(=S)N(Nc3ccccc3)C2=O)ccc1O	u	-9%	6.7µM*	5%	-9%	u
CCc1ccc(CNC(=O)c2ccc3c(c2)c(C)c(C)n3Cc2ccccc2)cc1	x	x	-7%	x	x	x
